In PubChem BioAssay (NCI):
Several values for one entry are separate records, joined by “and”; a condition that tells them apart may be missing. Equal entries are not always repeated. This is part of a sample that, as a whole, favours compounds with a hit. Of some 83,000 tested, about 20% had one in any assay.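 Note: values are percent growth. 100 is the growth of untreated cells, values between 100 and 0 indicate rising inhibition; between -100 and 0 indicates cell death.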 Activity calls are given as the source filed them. Rule for the calls: active = growth percent below 10; inactive = the rest.

Tests used:
Test in all cases: NCI-60 one-dose screen, 48 h (100 = growth as untreated, 0 = no growth, -100 = all killed)
NCI-H23 lung = test system: NCI-H23 lung
NCI-H226 lung = test system: NCI-H226 lung
NCI-H322M lung = test system: NCI-H322M lung
NCI-H460 lung = test system: NCI-H460 lung
HOP-92 NSCLC = test system: HOP-92 NSCLC
NCI-H522 lung = test system: NCI-H522 lung
A549/ATCC NSCLC = test system: A549/ATCC NSCLC
786-0 renal = test system: 786-0 renal
COLO 205 colon = test system: COLO 205 colon
HOP-62 NSCLC = details: 10 µM

Measured: growth

O=[N+]([O-])c1cc(S(=O)(=O)Nc2ccccc2)ccc1Cl
inactive: NCI-H23 lung; 10 µM 97% | NCI-H226 lung; 10 µM 99% | NCI-H322M lung; 10 µM 90.9% | NCI-H460 lung; 10 µM 108% | HOP-92 NSCLC; 10 µM 90% | NCI-H522 lung; 10 µM 73.8% | A549/ATCC NSCLC; 10 µM 91.6% | 786-0 renal; 10 µM 100% | COLO 205 colon; 10 µM 119%

CN(C)c1ccc(/C=C/c2ccnc3ccccc23)cc1N
active: HOP-92 NSCLC; 10 µM -3.62%
inactive: NCI-H23 lung; 10 µM 48.8% | NCI-H226 lung; 10 µM 53% | NCI-H322M lung; 10 µM 85.1% | NCI-H460 lung; 10 µM 77.9% | NCI-H522 lung; 10 µM 56.6% | A549/ATCC NSCLC; 10 µM 72.6% | 786-0 renal; 10 µM 85.6% | COLO 205 colon; 10 µM 62.9%

CCC(C)(c1ccc(O)c(C)c1)c1ccc(O)c(C)c1
inactive: NCI-H23 lung; 10 µM 91.9% | NCI-H226 lung; 10 µM 101% | NCI-H322M lung; 10 µM 318% | HOP-62 NSCLC 84.5% | NCI-H460 lung; 10 µM 97.3% | HOP-92 NSCLC; 10 µM 82.4% | NCI-H522 lung; 10 µM 75.9% | A549/ATCC NSCLC; 10 µM 83.4% | 786-0 renal; 10 µM 63.5%

CN(CC(=O)O)c1ccc(/C=C/c2ccnc3ccccc23)cc1
inactive: NCI-H23 lung; 10 µM 99% | NCI-H226 lung; 10 µM 60.8% | NCI-H322M lung; 10 µM 98.7% | NCI-H460 lung; 10 µM 94.5% | HOP-92 NSCLC; 10 µM 46.2% | NCI-H522 lung; 10 µM 78.1% | A549/ATCC NSCLC; 10 µM 74.3% | 786-0 renal; 10 µM 95.8% | COLO 205 colon; 10 µM 91.2%

CCC(=O)Oc1ccc(/C=N/NC(N)=S)nc1
inactive: NCI-H23 lung; 10 µM 26.7% | NCI-H226 lung; 10 µM 79.1% | NCI-H322M lung; 10 µM 46% | HOP-62 NSCLC 36.4% | NCI-H460 lung; 10 µM 52% | HOP-92 NSCLC; 10 µM 68.5% | NCI-H522 lung; 10 µM 39.4% | A549/ATCC NSCLC; 10 µM 98.8% | 786-0 renal; 10 µM 23.6% | COLO 205 colon; 10 µM 79.5%

CC(=O)O[C@H]1C(=O)[C@@]2(C)[C@H]([C@H](OC(=O)c3ccccc3)[C@]3(O)C[C@H](OC(=O)[C@H](O)[C@@H](NC(=O)c4ccccc4)c4ccccc4)C(C)=C1C3(C)C)[C@]1(OC(C)=O)CO[C@@H]1C[C@@H]2O
-16.2% (active) and 11.8% (inactive): NCI-H522 lung; 10 µM
active: NCI-H460 lung; 2.5 µM 3.32% | NCI-H460 lung; 5 µM 4.65% | NCI-H460 lung; 10 µM 8.92% and 6.58% | NCI-H522 lung; 2.5 µM -12.4% | NCI-H522 lung; 5 µM 1.57% | COLO 205 colon; 2.5 µM -54.6% | COLO 205 colon; 5 µM -47.9% | COLO 205 colon; 10 µM 9.93% and -37.3%
inactive: NCI-H23 lung; 0.01 µM 24.1% | NCI-H23 lung; 2.5 µM 23.2% | NCI-H23 lung; 5 µM 30.5% | NCI-H23 lung; 10 µM 40.3% and 34.8% | NCI-H226 lung; 0.01 µM 67.6% | NCI-H226 lung; 2.5 µM 27.4% | NCI-H226 lung; 5 µM 32.1% | NCI-H226 lung; 10 µM 77.4% and 31% | NCI-H322M lung; 0.01 µM 53.8% | NCI-H322M lung; 2.5 µM 30.7% | NCI-H322M lung; 5 µM 30.1% | NCI-H322M lung; 10 µM 21.2% and 30.1% | NCI-H460 lung; 0.01 µM 13.8% | HOP-92 NSCLC; 0.01 µM 53.2% | HOP-92 NSCLC; 2.5 µM 32.9% | HOP-92 NSCLC; 5 µM 42.7% | HOP-92 NSCLC; 10 µM 37.4% | NCI-H522 lung; 0.01 µM 22.1% | A549/ATCC NSCLC; 0.01 µM 31.4% | A549/ATCC NSCLC; 2.5 µM 18.5% | A549/ATCC NSCLC; 5 µM 21.2% | A549/ATCC NSCLC; 10 µM 47.3% and 29.9% | 786-0 renal; 0.01 µM 51.7% | 786-0 renal; 2.5 µM 17.7% | 786-0 renal; 5 µM 31% | 786-0 renal; 10 µM 42.2% and 42.3% | COLO 205 colon; 0.01 µM 13.4%

Nc1nc(N)c2cc(Sc3ccc4ccccc4c3)ccc2n1
inactive: NCI-H23 lung; 10 µM 43.1% | NCI-H226 lung; 10 µM 57.7% | NCI-H322M lung; 10 µM 48% | NCI-H460 lung; 10 µM 16.1% | HOP-92 NSCLC; 10 µM 30.3% | NCI-H522 lung; 10 µM 31.4% | A549/ATCC NSCLC; 10 µM 15.2% | 786-0 renal; 10 µM 23%
active: COLO 205 colon; 10 µM -71.6%

Cc1cc(O)c2c(c1O)C(=O)C13C(=C2O)C(=O)C2C(O)C1C1C(O)C3C(=O)C3=C(O)c4c(O)cc(C)c(O)c4C(=O)C321 (configuration not stated)
inactive: NCI-H23 lung; 10 µM 32.3% | NCI-H322M lung; 10 µM 19.4%
active: NCI-H226 lung; 10 µM -2.71% | NCI-H460 lung; 10 µM 0.0816% | HOP-92 NSCLC; 10 µM -18.2% | NCI-H522 lung; 10 µM 5.74% | A549/ATCC NSCLC; 10 µM -11.4% | 786-0 renal; 10 µM -33.2% | COLO 205 colon; 10 µM -30.4%

O=C1C=CC(=O)N1c1ccc(N2C(=O)C=CC2=O)cc1
active: NCI-H522 lung; 10 µM -11.5%
inactive: NCI-H23 lung; 10 µM 91.3% | NCI-H226 lung; 10 µM 84.8% | NCI-H322M lung; 10 µM 92.4% | NCI-H460 lung; 10 µM 103% | HOP-92 NSCLC; 10 µM 123% | A549/ATCC NSCLC; 10 µM 101% | 786-0 renal; 10 µM 103% | COLO 205 colon; 10 µM 95.2%

CN(C)CCNc1cccc2sc3ccc(O)cc3c(=O)c12
inactive: NCI-H23 lung; 10 µM 54.6% | NCI-H226 lung; 10 µM 74% | NCI-H322M lung; 10 µM 59.1% | NCI-H460 lung; 10 µM 16% | HOP-92 NSCLC; 10 µM 31.9% | A549/ATCC NSCLC; 10 µM 17.3% | 786-0 renal; 10 µM 63.3% | COLO 205 colon; 10 µM 34.9%
